# From the supplement of paper PMC8728848
# Only a selection was taken, and the strongest signals are over-represented in it overall.
# B1: Siglec-7-SA-PE-180 (Homo sapiens), Q9Y286 (protein)
# chain: MLLLLLLPLLWGRERVEGQKSNRKDYSLTMQSSVTVQEGMCVHVRCSFSYPVDSQTDSDPVHGYWFRAGNDISWKAPVATNNPAWAVQEETRDRFHLLGDPQTKNCTLSIRDARMSDAGRYFFRMEKGNIKWNYKYDQLSVNVTALTHRPNILIPGTLESGCFQNLTCSVPWACEQGTPPMISWMGTSVSPLHPSTTRSSVLTLIPQPQHHGTSLTCQVTLPGAGVTTNRTIQLNVSYPPQNLTVTVFQGEGTASTALGNSSSLSVLEGQSLRLVCAVDSNPPARLSWTWRSLTLYPSQPSNPLVLELQVHLGDEGEFTCRAQNSLGSQHVSLNLSLQQEYTGKMRPVSGVLLGAVGGAGATALVFLSFCVIFIVVRSCRKKSARPAADVGDIGMKDANTIRGSASQGNLTESWADDNPRHHGLAAHSSGEEREIQYAPLSFHKGEPQDLSGQEATNNEYSEIKIPK
# Tests used:
# Assay in all cases: glycan array binding signal (z-score within array); higher = stronger binding
# Details in all cases: glycan notation: IUPAC condensed, linker removed
# [1] = molecular target: Fuc(a1-2)Gal(b1-3)GalNAc(b1-3)Gal(a1-4)Gal(b1-4)Glc
# Procedure, shortened: (§1)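 Glycan array data came from 3228 arrays in the Consortium for Functional Glycomics database, and only arrays with an available protein sequence were kept. Glycan names were put into IUPAC-condensed notation, and columns mapping to the same glycan were averaged. The binding signal is a within-array Z-score, averaged across arrays of one protein sequence run at different concentrations or buffers and across linkers. A negative Z-score can be read as non-binding.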
# [2] = molecular target: Fuc(a1-2)Gal(b1-3)GlcNAc(b1-3)Gal(b1-4)Glc
# Procedure, shortened: as §1
# Fuc(a1-2)Gal(b1-4)GlcNAc = molecular target: Fuc(a1-2)Gal(b1-4)GlcNAc
# Procedure, shortened: as §1
# [3] = molecular target: Fuc(a1-2)Gal(b1-4)GlcNAc(b1-6)GalNAc
# Procedure, shortened: as §1
# [4] = molecular target: Fuc(a1-2)Gal(b1-4)[Fuc(a1-3)]GlcNAc(b1-2)Man(a1-3)[Fuc(a1-2)Gal(b1-4)[Fuc(a1-3)]GlcNAc(b1-2)Man(a1-6)]Man(b1-4)GlcNAc(b1-4)GlcNAc
# Procedure, shortened: as §1
# [5] = molecular target: Fuc(a1-2)Gal6S(b1-3)GlcNAc6S
# Procedure, shortened: as §1
# [6] = molecular target: Fuc(a1-2)[GalNAc(a1-3)]Gal(b1-3)GlcNAc
# Procedure, shortened: as §1
# [7] = molecular target: Fuc(a1-2)[GalNAc(a1-3)]Gal(b1-3)GlcNAc(b1-6)GalNAc
# Procedure, shortened: as §1
# [8] = molecular target: Fuc(a1-2)[GalNAc(a1-3)]Gal(b1-4)[Fuc(a1-3)]GlcNAc(b1-3)GalNAc
# Procedure, shortened: as §1
# Gal(a1-3)Gal(b1-3)GlcNAc = molecular target: Gal(a1-3)Gal(b1-3)GlcNAc
# Procedure, shortened: as §1
# [9] = molecular target: Gal(b1-3)[GlcNAc(b1-6)]GalNAc
# Procedure, shortened: as §1
# [10] = molecular target: Gal(b1-4)GlcNAc(a1-6)Gal(b1-4)GlcNAc
# Procedure, shortened: as §1
# [11] = molecular target: Gal(b1-4)GlcNAc(b1-2)Man(a1-3)[Man(a1-6)]Man(b1-4)GlcNAc(b1-4)GlcNAc
# Procedure, shortened: as §1
# [12] = molecular target: Gal(b1-4)GlcNAc(b1-2)[Gal(b1-4)GlcNAc(b1-6)]Man(a1-6)[GlcNAc(b1-4)][Gal(b1-4)GlcNAc(b1-2)Man(a1-3)]Man(b1-4)GlcNAc(b1-4)GlcNAc
# Procedure, shortened: as §1
# [13] = molecular target: Gal(b1-4)GlcNAc(b1-3)Gal(b1-3)GalNAc
# Procedure, shortened: as §1
# [14] = molecular target: Gal(b1-4)GlcNAc(b1-3)Gal(b1-4)GlcNAc(b1-3)Gal(b1-4)GlcNAc(b1-3)Gal(b1-4)GlcNAc(b1-3)Gal(b1-4)GlcNAc(b1-2)Man(a1-3)[Gal(b1-4)GlcNAc(b1-3)Gal(b1-4)GlcNAc(b1-3)Gal(b1-4)GlcNAc(b1-3)Gal(b1-4)GlcNAc(b1-3)Gal(b1-4)GlcNAc(b1-2)Man(a1-6)]Man(b1-4)GlcNAc(b1-4)GlcNAc
# Procedure, shortened: as §1
# [15] = molecular target: Gal(b1-4)GlcNAc(b1-3)Gal(b1-4)[Fuc(a1-3)GlcNAc(b1-6)]Gal(b1-4)Glc
# Procedure, shortened: as §1
# [16] = molecular target: Gal(b1-4)GlcNAc(b1-3)[Gal(b1-4)GlcNAc(b1-6)]GalNAc
# Procedure, shortened: as §1
# Gal(b1-4)GlcNAc6P = molecular target: Gal(b1-4)GlcNAc6P
# Procedure, shortened: as §1
# Gal6S(b1-3)GlcNAc6S = molecular target: Gal6S(b1-3)GlcNAc6S
# Procedure, shortened: as §1
# Gal6S(b1-4)GlcNAc6S = molecular target: Gal6S(b1-4)GlcNAc6S
# Procedure, shortened: as §1
# GalNAc(b1-4)Gal(b1-4)Glc = molecular target: GalNAc(b1-4)Gal(b1-4)Glc
# Procedure, shortened: as §1
# GalNAc3S(b1-4)GlcNAc3S = molecular target: GalNAc3S(b1-4)GlcNAc3S
# Procedure, shortened: as §1
# [17] = molecular target: GlcNAc(b1-3)Gal(b1-4)GlcNAc(b1-3)Gal(b1-4)GlcNAc(b1-3)Gal(b1-4)GlcNAc(b1-2)Man(a1-3)[GlcNAc(b1-3)Gal(b1-4)GlcNAc(b1-3)Gal(b1-4)GlcNAc(b1-3)Gal(b1-4)GlcNAc(b1-2)Man(a1-6)]Man(b1-4)GlcNAc(b1-4)GlcNAc
# Procedure, shortened: as §1
# [18] = molecular target: GlcNAc(b1-3)[GlcNAc(b1-6)]Gal(b1-4)GlcNAc
# Procedure, shortened: as §1
# Neu5Ac(a2-3)Gal = molecular target: Neu5Ac(a2-3)Gal
# Procedure, shortened: as §1
# [19] = molecular target: Neu5Ac(a2-3)Gal(b1-4)GlcNAc(b1-6)[Neu5Ac(a2-3)Gal(b1-3)]GalNAc
# Procedure, shortened: as §1
# [20] = molecular target: Neu5Ac(a2-3)Gal(b1-4)GlcNAc6S
# Procedure, shortened: as §1
# [21] = molecular target: Neu5Ac(a2-3)Gal6S(b1-4)GlcNAc
# Procedure, shortened: as §1
# [22] = molecular target: Neu5Ac(a2-3)[Neu5Ac(a2-6)]GalNAc
# Procedure, shortened: as §1
# [23] = molecular target: Neu5Ac(a2-6)Gal(b1-4)GlcNAc(b1-2)Man(a1-3)[Gal(b1-4)GlcNAc(b1-2)Man(a1-6)]Man(b1-4)GlcNAc(b1-4)GlcNAc
# Procedure, shortened: as §1
# [24] = molecular target: Neu5Ac(a2-6)Gal(b1-4)GlcNAc(b1-3)Gal(b1-4)GlcNAc(b1-3)GalNAc
# Procedure, shortened: as §1
# [25] = molecular target: Neu5Ac(a2-6)GalNAc(b1-4)GlcNAc6S
# Procedure, shortened: as §1
# Neu5Ac(a2-8)Neu5Ac = molecular target: Neu5Ac(a2-8)Neu5Ac
# Procedure, shortened: as §1
# [26] = molecular target: Neu5Ac(a2-8)Neu5Ac(a2-3)[Gal(b1-3)GalNAc(b1-4)]Gal(b1-4)Glc
# Procedure, shortened: as §1
# [27] = molecular target: Neu5Gc(a2-3)Gal(b1-3)GlcNAc
# Procedure, shortened: as §1
# Neu5Gc(a2-6)GalNAc = molecular target: Neu5Gc(a2-6)GalNAc
# Procedure, shortened: as §1
# [28] = molecular target: Neu5Gc(b2-6)Gal(b1-4)GlcNAc
# Procedure, shortened: as §1
binder,measurement,setting,value
B1,glycan array binding signal (z-score),[1],-0.254
same,glycan array binding signal (z-score),[2],-0.174
same,glycan array binding signal (z-score),Fuc(a1-2)Gal(b1-4)GlcNAc,-0.302
same,glycan array binding signal (z-score),[3],-0.066
same,glycan array binding signal (z-score),[4],-0.133
same,glycan array binding signal (z-score),[5],2.66
same,glycan array binding signal (z-score),[6],-0.313
same,glycan array binding signal (z-score),[7],-0.099
same,glycan array binding signal (z-score),[8],10.7
same,glycan array binding signal (z-score),Gal(a1-3)Gal(b1-3)GlcNAc,-0.363
same,glycan array binding signal (z-score),[9],-0.225
same,glycan array binding signal (z-score),[10],-0.267
same,glycan array binding signal (z-score),[11],0.048
same,glycan array binding signal (z-score),[12],-0.412
same,glycan array binding signal (z-score),[13],-0.464
same,glycan array binding signal (z-score),[14],-0.144
same,glycan array binding signal (z-score),[15],-0.383
same,glycan array binding signal (z-score),[16],-0.453
same,glycan array binding signal (z-score),Gal(b1-4)GlcNAc6P,0.085
same,glycan array binding signal (z-score),Gal6S(b1-3)GlcNAc6S,2.28
same,glycan array binding signal (z-score),Gal6S(b1-4)GlcNAc6S,2.43
same,glycan array binding signal (z-score),GalNAc(b1-4)Gal(b1-4)Glc,0.174
same,glycan array binding signal (z-score),GalNAc3S(b1-4)GlcNAc3S,2.05
same,glycan array binding signal (z-score),[17],0.059
same,glycan array binding signal (z-score),[18],-0.346
same,glycan array binding signal (z-score),Neu5Ac(a2-3)Gal,2.25
same,glycan array binding signal (z-score),[19],-0.035
same,glycan array binding signal (z-score),[20],4.5
same,glycan array binding signal (z-score),[21],2.67
same,glycan array binding signal (z-score),[22],3.03
same,glycan array binding signal (z-score),[23],-0.303
same,glycan array binding signal (z-score),[24],-0.587
same,glycan array binding signal (z-score),[25],0.866
same,glycan array binding signal (z-score),Neu5Ac(a2-8)Neu5Ac,2.11
same,glycan array binding signal (z-score),[26],-0.067
same,glycan array binding signal (z-score),[27],-0.155
same,glycan array binding signal (z-score),Neu5Gc(a2-6)GalNAc,2.26
same,glycan array binding signal (z-score),[28],-0.05
